{"source": "PubChem BioAssay AID1476", "about": "(National Center for Advancing Translational Sciences (NCATS), 2009)", "note": "Screen size: about 200,000 compounds; about 4,500 (2.2%) were called active. Not shown: some 12% with an inconclusive outcome. Shown is part of a subset that was picked to be rich in actives. Values without a mark were called inactive. The call rests on the fitted dose curve; in most records, active means well fitted inhibition curve with a large enough effect; inconclusive means small, poorly fitted or top-dose-only effect, or effect the other way; inactive means flat fitted curve, though single readings scatter. Potency means the concentration at half of the fitted maximal effect."}
{"biological_target": "Cruzipain (Trypanosoma cruzi) (UniProt P25779)", "sequence (P25779 123-467 limits assumed)": "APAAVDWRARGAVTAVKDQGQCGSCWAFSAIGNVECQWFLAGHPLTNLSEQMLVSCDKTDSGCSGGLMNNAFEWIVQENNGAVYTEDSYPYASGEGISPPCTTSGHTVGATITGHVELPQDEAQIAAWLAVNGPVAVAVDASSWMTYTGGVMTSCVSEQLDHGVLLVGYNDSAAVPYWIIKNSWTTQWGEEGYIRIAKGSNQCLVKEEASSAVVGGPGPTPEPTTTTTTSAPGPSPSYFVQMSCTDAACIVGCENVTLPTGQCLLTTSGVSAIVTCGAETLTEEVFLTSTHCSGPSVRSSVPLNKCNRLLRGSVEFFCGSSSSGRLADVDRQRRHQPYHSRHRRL", "assay": "qHTS Assay for Promiscuous and Specific Inhibitors of Cruzain (without detergent); further: nearly all actives have a fitted effect of over 40% in size;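 on max response, negative = inhibition: plate controls were enzyme without inhibitor for no effect and buffer without enzyme for full effect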", "conditions": "purified cruzain, Z-FR-AMC fluorescence, no detergent", "outline": "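Detergent-free condition (0.00005% Triton X-100) in acetate buffer pH 5.5 with DTT. 1.5 nM enzyme and compound were pre-mixed 15 min, then 2 uM Z-FR-AMC substrate added; reaction progress from fluorescence change between first and third reads (60 s).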", "units": {"max response, negative = inhibition": "%"}}
{"compound": "Cc1cc(=O)[nH]c(SCC(=O)N2c3ccccc3CC2C)n1", "note": "(configuration not stated)", "max response, negative = inhibition": -2.54}
{"compound": "O=S(=O)(NCC(c1ccco1)N1CCOCC1)c1cc(F)ccc1F", "note": "(configuration not stated)", "max response, negative = inhibition": -1.04}
{"compound": "c1ccc2[nH]c(-c3nc4ccccc4[nH]3)nc2c1", "max response, negative = inhibition": 9}
{"compound": "CO/N=C(/CS(=O)(=O)c1ccc(Br)cc1)c1ccc(OC)cc1", "max response, negative = inhibition": 0.45}
{"compound": "Cc1ccc(C(=O)Nc2nc(-c3ccccc3)ns2)cc1", "max response, negative = inhibition": 5.68}
{"compound": "CCOc1ccccc1C1CC(c2cccc(NS(C)(=O)=O)c2)=NN1C(=O)c1ccccc1", "note": "(configuration not stated)", "max response, negative = inhibition": 4.98}
{"compound": "COc1ccc(C(=O)Nc2onc3c2CCCC3)cc1", "max response, negative = inhibition": -6.11}
{"compound": "CCOC(=O)C1=C(C)NC(C)=C(C(=O)OCC)C1c1ccccn1", "max response, negative = inhibition": 6.72}
{"compound": "CCOC(=O)c1ccc(NC(=O)CCn2c(=O)oc3ccccc32)cc1", "max response, negative = inhibition": -3.92}
{"compound": "COc1cccc(/C=N\\NC(=O)C2=NNC(=O)C2C)c1O", "note": "(configuration not stated)", "max response, negative = inhibition": 14.7}
{"compound": "CCOc1ccc(C(=O)c2cn(Cc3ccc(F)cc3)c3ccc(F)cc3c2=O)cc1", "max response, negative = inhibition": 3.78}
{"compound": "Cc1ccccc1CSc1nc(-c2ccccc2)nc2c1Cc1c(CO)cnc(C)c1O2", "max response, negative = inhibition": -5.34}
{"compound": "COc1cccc(N2CC(NC(=O)/C=C\\c3ccccc3)CC2=O)c1", "note": "(configuration not stated)", "max response, negative = inhibition": -5.97}
{"compound": "COc1ccc(-n2ccnc(NCCc3ccc(Cl)cc3)c2=O)cc1OC", "max response, negative = inhibition": 16.8}
{"compound": "O=C1N(Cc2ccc3c(c2)OCO3)c2ccccc2C1(O)c1c[nH]c2ccccc12", "note": "(configuration not stated)", "Potency": "15.8 µM (active)"}
{"compound": "CCCCS(=O)(=O)c1oc(-c2cccs2)nc1S(=O)(=O)c1ccccc1", "max response, negative = inhibition": -4.72}
{"compound": "Cc1ccc(Nc2nc(-c3sc(NC(=O)c4ccccc4)nc3C)cs2)cc1", "Potency": "31.6 µM (active)"}
{"compound": "Cc1ccc(Cl)cc1NC(=O)NC1COc2ccccc2C1", "note": "(configuration not stated)", "max response, negative = inhibition": -7.18}
{"compound": "CCCCC(=O)N/N=C(\\C)CC(=O)Nc1cc(Cl)ccc1OC", "max response, negative = inhibition": 7.24}
{"compound": "Cc1ccc(C(=O)CC2(O)C(=O)N(CCc3ccccc3)c3ccc(Br)cc32)cc1", "note": "(configuration not stated)", "max response, negative = inhibition": 7.97}
{"compound": "CCOC(=O)c1sc(NC(=O)CSc2nc3c(c(=O)n2-c2ccccc2)SCC3)c(C(=O)OCC)c1C", "max response, negative = inhibition": -25.7}
{"compound": "COc1ccccc1OCCCn1c(-c2ccc(Cl)cc2)nc2ccccc2c1=O", "max response, negative = inhibition": 3.21}
{"compound": "Cc1ccc(CN2COc3cc(C)c4c(oc(=O)c5ccccc54)c3C2)cc1", "max response, negative = inhibition": -21.8}
{"compound": "COc1ccccc1-c1nnc(C2CCN(C(=O)c3ccc(Cl)cc3)CC2)o1", "max response, negative = inhibition": -7.8}
{"compound": "COc1cccc(Cn2c(SCc3ccc(C(=O)N4CCCCC4)cc3)nc3ccncc32)c1", "max response, negative = inhibition": 12.2}
{"compound": "CC(=O)COc1ccc2c(-c3ccccc3)cc(=O)oc2c1", "max response, negative = inhibition": 2.99}
{"compound": "O=C1c2cccc(OCC(=O)N3N=C(c4cccs4)CC3c3ccc(F)cc3)c2CCN1Cc1ccccc1", "note": "(configuration not stated)", "Potency": "12.6 µM (active)"}
{"compound": "Cc1cc(C(=O)COC(=O)CNC(=O)c2ccc(F)cc2)c(C)n1Cc1ccco1", "Potency": "15.8 µM (active)"}
{"compound": "O=C(NC1CC(=O)N(c2ccc(F)cc2)C1)c1cccs1", "note": "(configuration not stated)", "max response, negative = inhibition": 8.85}
{"compound": "Cn1cc(/C=C/c2nc3ccccc3c(=O)n2-c2cccc([N+](=O)[O-])c2)c2ccccc21", "Potency": "10 µM (active)"}
{"compound": "Cc1cccc(-n2c(C)cc(/C=N/NC(N)=S)c2C)c1", "max response, negative = inhibition": -26.1}
{"compound": "Cc1ccc(C(=O)Nc2cc3c(cc2N2CCCC2)n(C)c(=O)c(=O)n3C)cc1", "max response, negative = inhibition": -9.28}
{"compound": "COc1cc(C(CC(=O)NCCC(C)C)N2Cc3ccccc3C2=O)cc(OC)c1OC", "note": "(configuration not stated)", "max response, negative = inhibition": 2.58}
{"compound": "COCCn1c(=O)c(-c2cccs2)nc2cncnc21", "max response, negative = inhibition": 2.13}
{"compound": "Fc1ccc2nc(Nc3nc4c(s3)CCCC4)sc2c1", "Potency": "31.6 µM (active)"}
{"compound": "COc1ccc(C(=O)NNC(=S)NC(=O)c2ccccc2[N+](=O)[O-])cc1", "max response, negative = inhibition": -1.55}
{"compound": "COc1cc(NC(=O)c2nn(-c3ccc(C)cc3)c(=O)c3c2c2ccccc2n3C)cc(OC)c1OC", "max response, negative = inhibition": -21.7}
{"compound": "Fc1cccc(-n2ncc3c2ncn2nc(-c4ccccc4Cl)nc32)c1", "max response, negative = inhibition": -11.9}
{"compound": "O=C(NCc1ccc2c(c1)CCN2C(=O)c1ccccc1)Nc1cc(F)ccc1F", "max response, negative = inhibition": -19.6}
{"compound": "Cc1nnc(N2CCCC(C(=O)NCCN(C)C)C2)c2nn(-c3ccccc3)c(C)c12", "note": "(configuration not stated)", "max response, negative = inhibition": -14.7}
{"compound": "Cc1ccc(N2CCN(C(=O)CCc3c(C)nc4c(c3C)c(=O)n(C)c(=O)n4C)CC2)c(C)c1", "max response, negative = inhibition": 6.51}
{"compound": "Cc1ccccc1OC/C(O)=C(\\C#N)c1nc2ccccc2[nH]1", "Potency": "20 µM (active)"}
{"compound": "CCn1c(C(=O)Nc2cc(Cl)ccc2C)cc2sc(Cl)cc21", "max response, negative = inhibition": 4.79}
{"compound": "N#CC1=C(SCc2ccccc2)NC(=O)C(C#N)C12CCCC2", "note": "(configuration not stated)", "max response, negative = inhibition": -1.74}
{"compound": "COc1ccc(-c2c(C)cc3oc(=O)cc(-c4ccccc4)c3c2C)cc1F", "Potency": "39.8 µM (active)"}
{"compound": "Cc1cccc(N(C)C(=O)CS(=O)(=O)c2cccc3nsnc23)c1", "max response, negative = inhibition": -1.79}
{"compound": "Cc1cc(C)cc(NC(=O)CSc2nc3nccnc3c(=O)n2CCc2c[nH]c3ccccc23)c1", "max response, negative = inhibition": -2.15}
{"compound": "Cc1ccccc1NC(=O)c1ccc(COc2ccc3c(C)cc(=O)oc3c2)cc1", "Potency": "10 µM (active)"}
{"compound": "COc1ccc(OC)c(C2C3=C(N=c4s/c(=C\\c5cccc(O)c5)c(=O)n42)c2ccccc2CC3)c1", "note": "(configuration not stated)", "Potency": "3.16 µM (active)"}
{"compound": "COc1ccc(Cc2nnc(NS(=O)(=O)Cc3ccccc3)s2)cc1", "max response, negative = inhibition": -1.39}
{"compound": "CCCN(CCC)CCNC(=O)Cn1cnc2sc(C)c(S(=O)(=O)N3CCC(C)CC3)c2c1=O", "max response, negative = inhibition": -2.05}
{"compound": "CC(=O)CCC(=O)c1ccc2ccccc2c1", "max response, negative = inhibition": 1.86}
{"compound": "O=C(Nc1nc(-c2ccc3c(c2)OCO3)cs1)c1ccncc1", "max response, negative = inhibition": -29.2}
{"compound": "Cc1ccc(N=C2NC(=O)/C(=C/C=C/c3ccco3)S2)cc1C", "max response, negative = inhibition": -3.89}
{"compound": "CCOc1cccc(C(=O)Nc2cccnc2)c1", "max response, negative = inhibition": 1.56}
{"compound": "Cc1ccc(N2C(=O)C3C(c4ccccc4)(C2=O)C3(c2ccccc2)c2ccccc2)cc1", "note": "(configuration not stated)", "Potency": "25.1 µM (active)"}
{"compound": "COc1ccc(CNC(=O)Cn2nnc(-c3ccccc3F)n2)cc1", "max response, negative = inhibition": -5.04}
{"compound": "Cc1nnc(NC(=O)CSc2nc3c([nH]c4ccccc43)c(=O)n2-c2cccc(Cl)c2)s1", "max response, negative = inhibition": 2.35}
{"compound": "CN1C(=O)c2ccccc2Sc2ccc(NC(=O)Cc3ccc(Cl)cc3)cc21", "max response, negative = inhibition": 14.1}
{"compound": "Cc1nnc(SCC(=O)N2c3ccccc3C(C)(c3ccc(Cl)cc3)CC2(C)C)s1", "note": "(configuration not stated)", "max response, negative = inhibition": -0.125}
{"compound": "O=C(CCCN1C(=O)/C(=C/c2ccco2)SC1=S)Nc1ccccc1", "max response, negative = inhibition": -9.58}
{"compound": "CCOc1ccc(/C=N/NC(N)=S)cc1", "max response, negative = inhibition": -8.04}
{"compound": "CCc1c(C)sc(NC(=O)C2c3ccccc3Oc3ccccc32)c1C(=O)OC(C)C", "max response, negative = inhibition": -24.3}
{"compound": "Cc1cccc(C(=O)Nc2ccc(-c3nc4ncccc4o3)cc2C)c1", "max response, negative = inhibition": -6.61}
{"compound": "COc1cc(OC)c(N(C)C(=O)c2cc3c(=O)oc4ccccc4c3s2)cc1Cl", "max response, negative = inhibition": 6.95}
{"compound": "Cc1cccc(-n2c(SCC(N)=O)nc3c(oc4ccccc43)c2=O)c1", "max response, negative = inhibition": -3.27}
{"compound": "COc1ccc(OC)c(Nc2nc(-c3ccc(O)c(O)c3)cs2)c1", "max response, negative = inhibition": -16.7}
{"compound": "COc1cc(C2c3c(oc4ccccc4c3=O)C(=O)N2c2nc(C)c(C)s2)ccc1O", "note": "(configuration not stated)", "max response, negative = inhibition": -4.14}
{"compound": "O=S(=O)(Nc1ccc2nc(-c3cccc(Cl)c3)oc2c1)c1ccccc1", "max response, negative = inhibition": 5.84}
{"compound": "COc1ccc(C(=O)Cc2cnn(-c3ccccc3)c2)c(O)c1", "max response, negative = inhibition": 4.15}
{"compound": "COc1ccc(CNC(=O)c2cc3c(=O)[nH]c4ccccc4c3s2)cc1", "max response, negative = inhibition": -0.0351}
{"compound": "O=C(N/N=C/c1cc([N+](=O)[O-])ccc1O)/C(=C\\c1cccs1)NC(=O)c1ccccc1", "Potency": "20 µM (active)"}
{"compound": "COc1ccc(OCCCn2c(C)nc3cc(C)c(C)cc32)cc1", "max response, negative = inhibition": 11.2}
{"compound": "CCOc1ccc(NC(=O)CSc2nc3c(c(=O)n2-c2ccccc2OC)SCC3)cc1", "max response, negative = inhibition": -2.8}
{"compound": "CCc1cccc(NC(=O)CN(c2ccc(C)c(C)c2)S(=O)(=O)c2ccsc2C(=O)OC)c1", "max response, negative = inhibition": -9.83}
{"compound": "Cc1cc(C)cc(NC(=O)CSc2oc(-c3ccccc3)nc2S(=O)(=O)c2ccc(Cl)cc2)c1", "max response, negative = inhibition": -6.39}
{"compound": "Cc1oc2ncnc(N3CCOCC3)c2c1C(=O)NCCc1ccccc1", "max response, negative = inhibition": 3.49}
{"compound": "COc1ccc(CCNC(=O)Cn2c(=O)n(-c3ccccc3)c(=O)c3c(C)c(C)sc32)cc1OC", "max response, negative = inhibition": -8.34}
{"compound": "Cc1ccc(-c2c3c(=O)n(C)c(=O)n(C)c3cn2-n2cnnc2)cc1", "Potency": "12.6 µM (active)"}
{"compound": "COc1ccc(CCC(=O)NCCc2csc(-c3ccc(Cl)cc3)n2)cc1", "max response, negative = inhibition": 28.2}
{"compound": "COc1ccc(Oc2coc3cc(OC(=O)c4cncc(Br)c4)ccc3c2=O)cc1", "max response, negative = inhibition": -23.9}
{"compound": "Cc1c(Cl)cccc1NC(=O)C1CCCN(C(=O)c2cnn(-c3ccccc3)c2-n2cccc2)C1", "note": "(configuration not stated)", "max response, negative = inhibition": 17.7}
{"compound": "O=c1cc(CO)oc(CN2CCC(Cc3ccccc3)CC2)c1O", "max response, negative = inhibition": -8.62}
{"compound": "C[C@@H]1C(c2ccc(F)cc2)=NN(c2ccc(Br)cc2)[C@H]1C(=O)N1CCOC1=O", "Potency": "22.4 µM (active)"}
{"compound": "CCc1ccc(S(=O)(=O)c2nnn3c2nc(NCc2ccccc2OC)c2cc(Cl)ccc23)cc1", "max response, negative = inhibition": -14.3}
{"compound": "Cc1ccc(S(=O)(=O)N2CCC(C(=O)Nc3cc(C)ccc3C)CC2)cc1", "max response, negative = inhibition": 10.8}
{"compound": "Cc1ccc(Oc2ccc3c(c2)C(=O)N(c2cccc4cccnc24)C3=O)cc1", "Potency": "25.1 µM (active)"}
